# Where “and” joins values, the source holds several entries; their conditions need not be identical. Equal entries are not always repeated. Inconclusive results are not listed. A call without a number means that no potency is given here. Calls of active or inactive are those of the source. Unless noted, the call rests on the fitted dose curve; in most records, active means well fitted curve in the direction sought with a large enough effect; inconclusive means small, poorly fitted or top-dose-only effect, or another doubt; inactive means no such curve, though single readings can be large; an effect the other way counts as inactive or inconclusive.
# Tests used:
# [1] = qHTS of Trypanosoma Brucei Inhibitors: LOPAC Validation (AID 624147)
# Summary of the method: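 Luminescent Kinase-Glo Plus end-point after 45 min room-temperature reaction of T. brucei pyruvate kinase started with 130 uM ADP (final). Buffer TEA 50 mM pH 7.2 with KCl, MgCl2, BSA, Tween-20; titration-based qHTS with fitted concentration-effect curves.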
# [2] = target: Glucagon-like peptide 1 receptor (Homo sapiens) (UniProt P43220); assay: qHTS of GLP-1 Receptor Agonists: LOPAC Validation (AID 624148);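 further: higher luminescence signal means agonism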
# Summary of the method: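 HEK293 cells stably co-expressing a cAMP-responsive luciferase reporter and a hypersensitive GLP-1R were plated 12 h at 37 °C and exposed to compounds for 4-6 hr at 37 °C, 5% CO2. Luminescence was read 12 min after adding detection reagent.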
# [3] = qHTS of Nrf2 Activators: LOPAC Validation (AID 624149)
# Summary of the method: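 AREc32_Fluc cells, 1000/well in OPTI-MEM with 5% FBS, grown overnight, then exposed to compounds for 24 hr at 37 deg C, 5% CO2. ARE-driven firefly luciferase read by Steady-Glo luminescence after 30 min at RT.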
# [4] = HTS Assay for Allosteric Antagonists of the Human D2 Dopamine Receptor: Hit Validation in HTRF (AID 624455); further: potency means the concentration at half of the fitted maximal effect;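 further: stable D1 dopamine receptor cell line scored for blocking the D1 response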
# Summary of the method: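 Hit validation in cells stably expressing the D1 dopamine receptor, run in HTRF format. Compounds were tested for their ability to inhibit the D1-mediated response.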
# [5] = qHTS assay for small molecule agonists of the antioxidant response element (ARE) signaling pathway (AID 651741; active means well fitted activation curve with a large enough effect in the signal ratio; the % refers to the signal ratio; further: potency means the concentration at half of the fitted maximal effect)
# Summary of the method: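 Compounds in DMSO are pinned onto HepG2 ARE-bla cells (2,000/well) that were preincubated 5 h; plates stay 16 h at 37 C, then beta-lactamase activity is detected with LiveBLAzer B/G substrate by fluorescence.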
# [6] = qHTS assay for small molecule activators of the nuclear factor-kappa B (NF-kB) signaling pathway (AID 651749; active means well fitted activation curve with a large enough effect in the signal ratio; the % refers to the signal ratio); details: NF-kB-bla ME-180 cells, beta-lactamase FRET ratio, 16 h; stronger effect = higher value
# Summary of the method: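 Screening used 2,000 ME-180 reporter cells per well exposed to pinned compound (23 nL) or DMSO; after 16 hr at 37C, beta-lactamase expression under NF-kB control was assessed through FRET.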
# [7] = qHTS assay for small molecule disruptors of the mitochondrial membrane potential - 1 hr assay (AID 651754; calls by dose curve; further: potency means the concentration at half of the fitted maximal effect; nearly all actives have a fitted effect of over 35% in size)
# Summary of the method: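 HepG2 cells, attached overnight, were exposed to compound for 1 hr at 37C, then stained 30 min with a potentiometric dye. Ratio of red aggregate (590nm) to green monomer (535nm) fluorescence reports membrane potential; collapse shifts signal toward green.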
# [8] = qHTS assay for small molecule disruptors of the mitochondrial membrane potential - 5 hr assay (AID 651755; calls by dose curve; further: potency means the concentration at half of the fitted maximal effect; nearly all actives have a fitted effect of over 40% in size)
# Summary of the method: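 HepG2 cells, attached overnight at 37C, were exposed to compound or DMSO for 5 hr at 37C, 5% CO2. Mito-MPS dye was then added for 30 min, and fluorescence read at 490/535 nm (monomers) and 540/590 nm (aggregates).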
# [9] = qHTS assay for small molecule activators of the p53 signaling pathway (AID 651743; active means well fitted activation curve with a large enough effect in the signal ratio, not every such curve was filed as active; the % refers to the signal ratio; further: potency means the concentration at half of the fitted maximal effect); details: HCT-116 p53RE-bla, beta-lactamase FRET ratio, 16 h; activation: stronger effect = higher value
# Summary of the method: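 Cell-based beta-lactamase reporter (p53 response elements, HCT-116 background). After a 5-hour preincubation, cells received compound for 16 hours at 37 C; substrate development ran 2 hours at room temperature.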
# [10] = Cytotoxicity counterscreen for NFkB agonists and antagonists (AID 624476); further: potency means the concentration at half of the fitted maximal effect
# [11] = qHTS Assay for Identification of Small Molecule Agonists for NFkB Signaling Pathway. (AID 624478)
# Summary of the method: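 NFkB-bla ME-180 cells carry a beta-lactamase reporter. They received compound plus TNF alpha at 10 pM final (its EC50) for 5 h at 37 C. Reporter activity was read as 460/530 nm emission ratio after 2 h LiveBLAzer substrate loading.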
# [12] = Cell Proliferation Assay against the TMD8 Cell Line (AID 651645); details: TMD8 DLBCL cell line proliferation/viability; at 46.1 µM (top of the series);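 further: cells exposed to compound for 48 h before reading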
# Summary of the method: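 TMD8 ABC DLBCL cells, 500 per well in phenol red-free RPMI with 5% FBS, were treated with compound by pin transfer and incubated 48 hours at 37C, 5% CO2. Viability was read by CellTiter-Glo luminescence, normalised to DMSO (100%) and 9.2 uM bortezomib (0%).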
# [13] = Cell Proliferation Assay against the HBL1 Cell Line (AID 651646); details: HBL1 DLBCL cells; at 46.1 µM (top of the series);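 further: cells exposed to compound for 48 h before reading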
# Summary of the method: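 500 log-phase HBL1 cells per well in phenol red-free RPMI with 5% FBS were treated with compounds for 48 h at 37 °C, 5% CO2. Viability was read by CellTiter-Glo luminescence, normalized to DMSO (100%) and 9.2 uM bortezomib final (0%).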
# [14] = Cell Proliferation Assay against the TMD8 Cell Line (Caspase readout at 8 hrs) (AID 651713)
# Summary of the method: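 TMD8 cells in RPMI plus 5% FBS were treated with compound for 8 h at 37C. Caspase 3/7 activation was read by Caspase-Glo luminescence. Percent activity was scaled from DMSO (0%) to 9.2 uM bortezomib final (100%).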
# Sequence of Glucagon-like peptide 1 receptor (Homo sapiens) (P43220 whole entry, looked up): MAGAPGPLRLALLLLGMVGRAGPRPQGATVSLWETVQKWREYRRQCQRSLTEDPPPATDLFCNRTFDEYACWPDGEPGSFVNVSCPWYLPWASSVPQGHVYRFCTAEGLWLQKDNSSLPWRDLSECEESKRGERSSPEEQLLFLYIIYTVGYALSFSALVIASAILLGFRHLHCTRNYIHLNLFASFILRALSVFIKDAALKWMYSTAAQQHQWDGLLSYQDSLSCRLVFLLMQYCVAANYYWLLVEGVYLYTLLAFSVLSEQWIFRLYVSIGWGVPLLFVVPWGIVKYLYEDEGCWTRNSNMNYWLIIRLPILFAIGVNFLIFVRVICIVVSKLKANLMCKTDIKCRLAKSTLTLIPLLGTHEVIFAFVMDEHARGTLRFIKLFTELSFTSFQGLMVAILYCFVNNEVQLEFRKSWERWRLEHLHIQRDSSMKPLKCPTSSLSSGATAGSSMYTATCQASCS
compound,measurement,setting,value
Cn1c(=O)c2[nH]c(-c3ccccc3)nc2n(C)c1=O,Potency,[1],inactive
same,outcome,[2],inactive
same,outcome,[3],inactive
same,Potency,[4],inactive
O=C(O)CCCC[C@@H]1CCSS1,Potency,[1],inactive
same,outcome,[2],inactive
same,outcome,[3],inactive
same,Potency,[4],inactive
Oc1ccc(C2CNCc3sccc32)cc1O (stereo not given),Potency,[1],inactive
same,outcome,[2],inactive
same,outcome,[3],inactive
CCOC(=O)N1CCN(/[N+]([O-])=N/Oc2ccc([N+](=O)[O-])cc2[N+](=O)[O-])CC1,Potency,[1],inactive
same,outcome,[2],inactive
CCNC(=O)[C@H]1O[C@@H](n2cnc3c(N)nc(NCCc4ccc(CCC(=O)O)cc4)nc32)[C@H](O)[C@@H]1O,Potency,[1],inactive
same,outcome,[2],inactive
same,outcome,[3],inactive
same,Potency,[4],5.17 µM (active)
C[N+]1(C)C2CC(OC(=O)[C@H](CO)c3ccccc3)CC1C1OC12 (stereo not given in full),Potency,[1],inactive
same,outcome,[2],inactive
same,outcome,[3],inactive
O=C1O/C(=C/Br)CCC1c1cccc2ccccc12 (stereo not given),Potency,[1],inactive
same,outcome,[2],inactive
same,outcome,[3],inactive
same,Potency,[4],inactive
NC(=S)NCCC[C@H](N)C(=O)O,Potency,[1],inactive
same,outcome,[2],inactive
same,outcome,[3],inactive
same,Potency,[4],inactive
CCCCCCCC/C=C\CCCCCCCC(=O)NCCO,Potency,[1],inactive
same,outcome,[2],inactive
same,outcome,[3],inactive
same,Potency,[4],inactive
CNCC[C@H](Oc1ccc(C(F)(F)F)cc1)c1ccccc1,Potency,[1],inactive
same,outcome,[2],inactive
same,outcome,[3],inactive
same,Potency,[4],inactive
O=C1NC(=O)/C(=C/c2ccc(-c3ccc(F)cc3O)o2)S1,Potency,[1],inactive
same,outcome,[2],inactive
same,Potency,[4],inactive
CCCCCCCCCCCCCCCCCC(=O)NCC(COP(=O)([O-])OCC[N+](C)(C)C)OCC (stereo not given),Potency,[1],inactive
same,outcome,[2],inactive
same,outcome,[3],inactive
same,Potency,[4],inactive
NCCNC(=O)c1ncsc1-c1cccc(F)c1,Potency,[1],inactive
same,outcome,[2],inactive
same,outcome,[3],inactive
same,Potency,[4],inactive
COc1cc2c(CCNC(C)=O)c[nH]c2cc1Cl,Potency,[1],inactive
same,outcome,[2],inactive
same,outcome,[3],inactive
CC(C)ON([C@@H](C(=O)NO)C(C)C)S(=O)(=O)c1ccc(-c2ccccc2)cc1,Potency,[1],inactive
same,outcome,[2],inactive
same,Potency,[4],inactive
COc1ccccc1N1CCN(CCCCNS(=O)(=O)c2cccc3c(N(C)C)cccc23)CC1,outcome,[2],inactive
same,outcome,[3],inactive
Nc1nc2ccc([N+](=O)[O-])cc2s1,Potency,[5],66.8 µM (active)
same,activation,[6],-0.326% (inactive)
same,Potency,[7],16.8 µM (active)
same,Potency,[8],16.8 µM (active)
Nc1ccc(O)c([N+](=O)[O-])c1,Potency,[5],26.6 µM (active) and 24.3 µM (active)
same,activation,[6],-0.599% (inactive) and -0.904% (inactive)
same,Potency,[7],33.5 µM (active)
S=c1[nH]c2ccccc2s1,Potency,[5],37.6 µM (active) and 27.3 µM (active)
same,activation,[9],-3.47% (inactive) and -2.03% (inactive)
CN(C)c1ccc(N=NS(=O)(=O)O)cc1,Potency,[5],37.6 µM (active) and 24.3 µM (active)
same,activation,[9],-1.59% (inactive) and 15.3% (inactive)
same,Potency,[7],15 µM (active)
same,Potency,[8],8.41 µM (active)
CC12C(=O)OC(=O)C1(C)C1CCC2O1 (stereo not given),outcome,[2],inactive
same,outcome,[3],inactive
O=C(O)c1ccccc1Nc1cccc(C(F)(F)F)c1,activation,[9],3.61% (inactive)
same,activation,[6],-0.0531% (inactive)
NS(=O)(=O)C#Cc1ccccc1,outcome,[2],inactive
same,outcome,[3],inactive
C=CC(=O)c1ccc(CCCCCC)cc1,outcome,[2],inactive
same,outcome,[3],inactive
N.N.O=C(O)C1(C(=O)O)CCC1.[Pt],outcome,[2],inactive
same,outcome,[3],inactive
C=C[C@@H]1CN2CC[C@@H]1C[C@H]2[C@H](O)c1ccnc2ccc(OC)cc12,Potency,[1],inactive
same,Potency,[4],inactive
N=C1N=C(N)c2cc3ccccc3cc21,Potency,[5],16.8 µM (active)
same,Potency,[9],35.5 µM (active)
same,Potency,[7],6.68 µM (active)
CN1CCc2cc(O)c(O)cc2C(c2ccccc2)C1 (stereo not given),outcome,[2],inactive
same,outcome,[3],inactive
Nc1ccc([N+](=O)[O-])cc1O,activation,[9],-1.9% (inactive) and 0.18% (inactive)
same,activation,[6],0.687% (inactive) and -0.798% (inactive)
C=CCc1cccc(/C=N/NC(=O)CN2CCN(Cc3ccccc3)CC2)c1O,Potency,[10],16.6 µM (active)
same,outcome,[11],inactive
same,viability (% of control),[12],11.3%
same,"viability, percent of control",[13],26%
same,outcome,[14],inactive
O=C(O)/C=C\C(=O)O,activation,[9],-1.58% (inactive)
same,activation,[6],-0.21% (inactive)
CC(C)CC(NP(=O)(O)O[C@@H]1O[C@@H](C)[C@H](O)[C@@H](O)[C@H]1O)C(=O)NC(Cc1c[nH]c2ccccc12)C(=O)O (stereo not given in full),Potency,[1],inactive
same,outcome,[3],inactive
O=[N+]([O-])c1ccc(CSc2ncnc3c2ncn3[C@@H]2O[C@H](CO)[C@@H](O)[C@H]2O)cc1,Potency,[1],inactive
same,outcome,[2],inactive
same,Potency,[4],inactive
CCN(CC)c1ncnc2c1ncn2[C@@H]1O[C@H](COP(=O)(O)OP(=O)(O)C(Br)(Br)P(=O)(O)O)[C@@H](O)[C@H]1O,Potency,[1],inactive
same,outcome,[2],inactive
same,Potency,[4],inactive
NCCO,Potency,[5],inactive
same,activation,[9],-4.3% (inactive)
O=C(O)c1cc(=O)c2c(Cl)cc(Cl)cc2[nH]1,outcome,[2],inactive
same,outcome,[3],inactive
same,Potency,[4],inactive
O=S(=O)(c1cccc2c(I)cccc12)N1CCCNCC1,outcome,[2],inactive
same,outcome,[3],inactive
same,Potency,[4],inactive
O=Nc1ccc2oc(=O)ccc2c1,Potency,[1],inactive
same,outcome,[2],inactive
same,Potency,[4],inactive
COC1=C(OC)C(=O)c2ccccc2C1=O,outcome,[2],inactive
same,Potency,[4],inactive
CCCC1(C)C(C#N)(C#N)C1(C#N)C#N,outcome,[2],inactive
same,outcome,[3],inactive
same,Potency,[4],inactive
CC1(C)S[C@@H]2[C@H](NC(=O)[C@H](N)c3ccccc3)C(=O)N2[C@H]1C(=O)O,activation,[9],1.65% (inactive)
O=C1CN(/N=C/c2ccc([N+](=O)[O-])o2)C(=O)N1,activation,[9],5.55% (inactive)
same,Potency,[7],37.6 µM (active)
CCN1/C(=C/C(C)=O)Sc2ccc(OC)cc21,Potency,[1],inactive
same,outcome,[2],inactive
same,Potency,[4],inactive
O=c1cc(-c2ccccc2)oc2ccccc12,Potency,[5],4.61 µM (active) and 5.45 µM (active)
same,activation,[6],-0.929% (inactive) and -1.54% (inactive)
O=C1NC(O)=NC1(c1ccccc1)c1ccccc1,Potency,[4],inactive
OC[C@H]1O[C@@H](n2cnc3c(Nc4ccccc4)ncnc32)[C@H](O)[C@@H]1O,outcome,[2],inactive
same,outcome,[3],inactive
same,Potency,[4],inactive
CC(C)NC[C@@H](O)c1ccc(O)c(O)c1,outcome,[3],inactive
same,Potency,[4],inactive
N=C(N)SCCc1ccc(CCSC(=N)N)cc1,outcome,[2],inactive
same,outcome,[3],inactive
same,Potency,[4],inactive
CC(=O)/C=C1\C(=O)N(C)c2ccccc21,Potency,[1],inactive
same,outcome,[2],inactive
same,Potency,[4],inactive
O=C(O)CC1CCCc2ccccc2C1O (stereo not given),outcome,[2],inactive
same,Potency,[4],inactive
O=C(Nc1cccc(C(=O)Nc2ccc(S(=O)(=O)O)c3cc(S(=O)(=O)O)cc(S(=O)(=O)O)c23)c1)Nc1cccc(C(=O)Nc2ccc(S(=O)(=O)O)c3cc(S(=O)(=O)O)cc(S(=O)(=O)O)c23)c1,outcome,[2],inactive
same,outcome,[3],inactive
same,Potency,[4],inactive
COc1cccc(OC)c1OCCNCC1COc2ccccc2O1 (stereo not given),outcome,[2],inactive
same,Potency,[4],0.092 µM (active)

# From PubChem BioAssay (NCATS)
